Measured values published in PubChem BioAssay AID1851 (National Center for Advancing Translational Sciences (NCATS), 2009).
In all, about 16,000 compounds went through this assay and about 2,600 (16%) were called active. Roughly 20% stayed inconclusive and do not appear here. Calls come from the whole dose curve; as a rule, active = well fitted curve in the direction sought with a large enough effect; inconclusive = small, poorly fitted or top-dose-only effect, or effect the other way; inactive = no such curve, though single readings can be large or run the other way. A selection follows.

molecular target: Cytochrome P450 2D6 (Homo sapiens) (UniProt P10635); experiment: Cytochrome panel assay with activity outcomes; conditions: recombinant CYP, pro-luciferin dealkylation, luminescence, p450-cyp2d6; series mostly up to 57.1 µM; activity, negative = inhibition: at the top concentration
Sequence (P10635 whole entry, looked up): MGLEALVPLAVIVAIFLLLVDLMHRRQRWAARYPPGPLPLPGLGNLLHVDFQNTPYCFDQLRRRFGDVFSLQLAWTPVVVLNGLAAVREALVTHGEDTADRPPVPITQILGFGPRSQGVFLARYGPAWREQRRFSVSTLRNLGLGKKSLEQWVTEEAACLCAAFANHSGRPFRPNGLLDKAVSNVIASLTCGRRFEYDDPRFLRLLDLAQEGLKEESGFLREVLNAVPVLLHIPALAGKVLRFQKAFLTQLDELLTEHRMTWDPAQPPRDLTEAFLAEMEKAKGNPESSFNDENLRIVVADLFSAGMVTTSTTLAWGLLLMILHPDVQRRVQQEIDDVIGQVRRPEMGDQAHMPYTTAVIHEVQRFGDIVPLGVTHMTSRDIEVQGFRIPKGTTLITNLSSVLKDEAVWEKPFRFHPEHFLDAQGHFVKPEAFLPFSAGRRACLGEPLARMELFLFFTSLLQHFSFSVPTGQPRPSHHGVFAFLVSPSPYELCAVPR
% is set by controls: 0 for no effect and ±100 for the full control effect.

| Structure (SMILES) | activity, negative = inhibition | AC50 |
| --- | --- | --- |
| COc1ccc(-c2nc3cnc(N4CCNCC4)nc3n(C3CC3)c2=O)cc1 | 1.04% (inactive) |  |
| Cn1nc(C(F)(F)F)c(/C=N/OC(=O)c2ccc(Cl)cc2)c1Cl |  | 15.8 µM (active) |
| COc1cccc(-c2cc(C(F)(F)F)nc(N3CCCCC3)n2)c1 | -11.8% (inactive) |  |
| CCOC(=O)c1c(NC(C)=O)sc2c(OC)cccc12 | 3.56% (inactive) |  |
| COCCCNC(=O)/C=C/c1cccc(Cl)c1 | -6.77% (inactive) |  |
| CC(C)(C)NS(=O)(=O)c1ccc(NS(=O)(=O)c2ccc(F)cc2)cc1 | 10.1% (inactive) |  |
| CCOc1[nH]n(-c2ccc(Cl)cc2)c(=O)c1C=Nc1ccc(Cl)cc1 | 1.47% (inactive) |  |
| Cc1n[nH]c(=O)n1-c1cccc(C(F)(F)F)c1 | 3.26% (inactive) |  |
| COCCn1c(=O)c(-c2ccc(Cl)cc2)nc2cnc(Oc3ccccc3)nc21 | -2% (inactive) |  |
| COc1ccc(S(=O)(=O)N(CC(=O)NCC2CCCO2)c2ccc(F)cc2)cc1OC (stereo unspecified) | -5.47% (inactive) |  |
| O=C(c1cnccn1)N1CCC2(CC1)CN(C(c1ccccc1)c1ccccc1)C2 |  | 6.31 µM (active) |
| CC(C)CN1CCCC2(CCN(C(=O)c3cccn3C)CC2)C1 | -12% (inactive) |  |
| COCCNC(=O)C1CCN(S(=O)(=O)N2CCC3(CC2)OCCO3)CC1 | 24.2% (inactive) |  |
| CC[C@](N)(C(=O)O)C(C)C | 10.5% [at 11.4 µM] (inactive) |  |
| COc1ccc(CNc2ccnc(-c3ccc(N(C)C)cc3)n2)c(OC)c1 |  | 12.6 µM (active) |
| O=C(Cc1ccc(Br)cc1)OCC(=O)c1ccc2c(c1)OCCO2 | -1.3% (inactive) |  |
| CCCCSc1nc(C)cc(C)c1S(=O)(=O)c1ccccc1C | -21.8% (inactive) |  |
| Cc1cc(C(=O)Nc2ccc(N3CCOCC3)cc2)c2ccccc2n1 |  | 14.1 µM (active) |
| Cc1cc(C)c(S(=O)(=O)n2ccc(-c3ccc(OCCN(C)c4ccccn4)cc3)n2)c(C)c1 | 18.4% (inactive) |  |
| COC(=O)c1ccccc1NC(=O)C(CCS(C)(=O)=O)NC(C)=O (stereo unspecified) | 4.08% (inactive) |  |
| COc1ccc(C(=O)Nc2ccc(Cl)cn2)cc1Cl |  | 3.55 µM (active) |
| O=c1oc2cc(Oc3ccc(C(F)(F)F)cc3[N+](=O)[O-])ccc2c2c1CCCC2 | 20.1% (inactive) |  |

| Structure (SMILES) | activity, negative = inhibition | AC50 |
| --- | --- | --- |
| COc1ccc(-c2cc(C(F)(F)F)nc(N3CCOCC3)n2)cc1OC | -9.69% (inactive) |  |
| O=C(CCCc1ccccc1)N1CCN(c2ccc([N+](=O)[O-])cc2)CC1 | -12.6% (inactive) |  |
| Cn1c(=S)c2[nH]c(SCCCc3ccccc3)nc2n(C)c1=O | -0.099% [at 11.4 µM] (inactive) |  |
| CC1CCC(C(=O)NC(C(=O)N2CCC(N3CCCCC3)CC2)C(C)C)CC1 (stereo unspecified) | -5.87% (inactive) |  |
| Nc1nnc(SCCOc2cccc(Br)c2)s1 |  | 11.2 µM (active) |
| Cc1ccc2nc(SCC(=O)Nc3nnc(SCC(N)=O)s3)[nH]c2c1 | -2.41% (inactive) |  |
| O=C(CCc1ccccc1)NNC(=O)c1ccco1 | 21.7% (inactive) |  |
| CN(Cc1ccco1)c1ncncc1-c1cccnc1 | -2.43% (inactive) |  |
| CC(=C\C(=O)O)/C(=C/c1ccccc1)C(=O)O | -7.05% (inactive) |  |
| O=C(OC(C(=O)NC1CCCC1)c1ccncc1)C1=Cc2ccccc2OC1 (stereo unspecified) | 0.043% (inactive) |  |
| c1cncc(-c2cc(-c3cc(-c4cccnc4)n[nH]3)[nH]n2)c1 | -12.7% [at 11.4 µM] (inactive) |  |
| O=C(O)[C@@H]1CCCN1Cc1ccc2c(c1)OCO2 | 7.95% [at 11.4 µM] (inactive) |  |
| COc1ccc(NC(=O)C2(c3ccc(NC(=O)c4ccc(C)cc4)cc3)CCCC2)cc1 | -1.99% (inactive) |  |
| CC(C)OC(=O)C(C)(C)Oc1ccc(C(=O)c2ccc(Cl)cc2)cc1 | -6.74% [at 25.6 µM] (inactive) |  |
| O=C(Cc1cccc2ccccc12)N/N=C/c1ccc(Sc2nc3ccccc3s2)o1 | 0.203% (inactive) |  |
| Cc1ccc(C(=O)NC(=S)Nc2cccc3nsnc23)cc1 | 28.9% (inactive) |  |
| c1ccc(CN(CC2=NCCN2)c2ccccc2)cc1 |  | 2.51 µM (active) |
| COc1ccc(/C=N\NC(=O)O)cc1 | 12.1% [at 11.4 µM] (inactive) |  |
| CC1(C)CC(=O)C2=C(C1)N(Cc1cccnc1)C(=O)C2(NC(=O)c1cccnc1)C(F)(F)F (stereo unspecified) | 12.6% (inactive) |  |
| FC(F)(F)c1nnc(-c2ccccc2)nc1Sc1ccccc1 | -29.5% (inactive) |  |
| COc1ccc(NC(=O)CSc2nnc(C3CC3)n2N)cc1 | -7.25% (inactive) |  |
| C[C@H]1[C@@H](O)[C@@H](C)\C=C/C=C\C=C/C=C\C=C/C=C\C=C/[C@@H](O[C@H]2O[C@@H](C)[C@@H](O)[C@@H](N)[C@@H]2O)C[C@@H]2O[C@](O)(C[C@@H](O)C[C@@H](O)[C@@H](O)CC[C@@H](O)C[C@@H](O)CC(=O)O[C@H]1C)C[C@@H](O)[C@H]2C(=O)O (stereo in doubt) | 0.587% [at 25.6 µM] (inactive) |  |

| Structure (SMILES) | activity, negative = inhibition | AC50 |
| --- | --- | --- |
| OCCNc1ncnc2nc[nH]c12 | -4.05% [at 11.4 µM] (inactive) |  |
| Clc1ccccc1-c1nc(-n2ccnc2)c2ccccc2n1 |  | 12.6 µM (active) |
| Brc1ccc(-c2nnc(-c3ccccc3)c(N3CCSCC3)n2)cc1 | -7.56% (inactive) |  |
| COc1cccc(CNCCc2c[nH]c3ccccc23)c1OCc1ccccc1F |  | 0.282 µM (active) |
| CCCOC(=O)c1c(NC(=O)/C=C/c2cnn(C)c2C)sc(C(=O)OCC)c1C | 9.96% (inactive) |  |
| CN(C)c1ncc2nc(-c3ccc(F)cc3)c(=O)n(CCc3ccccc3)c2n1 | 0.289% (inactive) |  |
| Nc1nc(SCc2ccc([N+](=O)[O-])cc2)c2ncn([C@@H]3O[C@@H](CO)[C@@H](O)[C@H]3O)c2n1 | -4.44% (inactive) |  |
| O=C(NCCCn1ccnc1)c1ccc(Br)c(S(=O)(=O)N2CCOCC2)c1 |  | 0.316 µM (active) |
| O=C(Cc1ccc(Cl)cc1)N1CCN(C(=O)c2ccco2)CC1 | -14.7% (inactive) |  |
| COc1ccc(C[C@@H]2C(=O)N[C@H](C)C(=O)N(C)[C@@H]3Cc4ccc(cc4)Oc4cc(ccc4O)C[C@H](C(=O)N[C@@H](C)C(=O)N[C@H](C)C(=O)N2C)N(C)C3=O)cc1 | -5.02% [at 11.4 µM] (inactive) |  |
| NC1=C(O)C(=O)[C@H](c2c[nH]c3ccc(OCc4ccccc4)cc23)O1 | -2.34% [at 11.4 µM] (inactive) |  |
| Clc1ccc(CSC2=NCCN2)cc1Cl |  | 3.16 µM (active) |
| Cn1cc(/C=C2/SC(=O)N(CC(=O)Nc3ccc4c(c3)OCO4)C2=O)c2ccccc21 | -6.65% (inactive) |  |
| O=C(COc1ccccc1C(=O)N/N=C\c1ccc(O)c(O)c1)N/N=C/c1ccc(O)c(O)c1 | -6.7% (inactive) |  |
| C=CCNC(=O)/C(=C\c1ccc2c(c1)OCO2)NC(=O)c1ccc(Br)cc1 |  | 25.1 µM (active) |
| COc1ccc(NC(=O)CSc2nnc(C3CC3)n2-c2ccccc2)cc1 | -4.69% (inactive) |  |
| COc1cccc(Nc2ncc3nc(-c4cn(C)c5ccccc45)c(=O)n(CCC#N)c3n2)c1 | -4.27% (inactive) |  |
| O=C(Nc1cccc(OC(=O)c2cccnc2)c1)c1cccnc1 | -10.6% (inactive) |  |
| O=C(c1ccc([N+](=O)[O-])cc1)n1nc(-c2ccccc2)nc1NCc1ccccc1 | 13.4% (inactive) |  |
| O=C(c1cnccn1)N1CCC2(CC1)CN(c1ccccc1)C2 | 12.2% (inactive) |  |
| O=c1c(C=Nc2cccc(C(F)(F)F)c2)c[nH]n1-c1cccc(Cl)n1 | -18.9% (inactive) |  |
| c1cncc(-c2cc(-n3ccnc3)ncn2)c1 |  | 15.8 µM (active) |
